Assay [1] is described as follows: Nuclear factor erythroid 2-related factor 2/antioxidant responsive element (Nrf2/ARE) small molecule agonists: qHTS cell viability counter screen in human keratinocytes (AID 1919968; active = well fitted curve in the direction sought with a large enough effect in the repeat runs; an effect the other way counts as inactive or inconclusive; also: nearly all actives have a fitted effect of over 55% in size; also: potency is read from the fitted curve at half-maximal effect). An outline of the steps: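 Cytotoxicity was multiplexed with the Nrf2/ARE luciferase assay in the same wells. Stably transfected HaCaT keratinocytes were treated with test compounds for 23 h at 37 C. Cell viability was then measured by CellTiter-Fluor fluorescence.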
On the technique in general: In qHTS, concentration-response curves come from the screen itself.

Assay [2] is described as follows: Nuclear factor erythroid 2-related factor 2/antioxidant responsive element (Nrf2/ARE) small molecule agonists: luciferase reporter gene qHTS assay in human keratinocytes (AID 1919969). Also: nearly all actives have a fitted effect of over 35% in size. Also: potency is read from the fitted curve at half-maximal effect.
Assay [3] concerns the target KiSS-1 receptor (Homo sapiens) (UniProt Q969F8). Put plainly: Human kisspeptin (KISS1R) small molecule agonists, calcium flux assay in KISS1R-HEK293 cells (AID 1920064; active = well fitted curve in the direction sought with a large enough effect in the repeat runs; an effect the other way counts as inactive or inconclusive). An outline of the steps:
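Agonist activity is monitored as intracellular calcium rise in engineered HEK293 cells carrying human KISS1R. Cells are dye-loaded for 1 h at 37 C before compound addition, and fluorescence is recorded for 3 min.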

Assay [4] can be described thus: p53 small molecule agonists, cell-based qHTS assay: qHTS cell viability counter screen (AID 1963581). Also: nearly all actives have a fitted effect of over 45% in size. Also: potency is read from the fitted curve at half-maximal effect. The method in brief:
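Viability was counter-screened in parallel with the p53 agonist reporter by measuring intracellular ATP luminescence in the same HCT-116 p53RE-bla wells after 16 h compound treatment at 37 C.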

For assay [5], the target named is 5-hydroxytryptamine receptor 2A (Homo sapiens) (UniProt P28223). Nature of the assay: 5-hydroxytryptamine receptor 2A (HTR2A) small molecule antagonists, cell-based qHTS assay (AID 1963586). Also: nearly all actives have a fitted effect of over 45% in size. An outline of the steps: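 CHO cells stably expressing human HTR2A were plated for 18 h at 37 C, then loaded with calcium dye for 1 h. Compounds were preincubated 5 min at room temperature before DOI (4 nM solution) was added. Kinetic fluorescence was read for 3 min.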

The target is the same in assay [6]. Nature of the assay: 5-hydroxytryptamine receptor 2A (HTR2A) small molecule agonists, cell-based qHTS assay (AID 1963587). Also: nearly all actives have a fitted effect of over 30% in size. An outline of the steps:
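HTR2A-CHO cells, plated 18 h at 37 C/5% CO2, dye-loaded 1 h at 37 C; compounds in DMSO added by pin tool (agonist mode). Intracellular calcium flux read as kinetic fluorescence on FDSS over 2 min at 1 s intervals.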

The target in assay [7] is Muscarinic acetylcholine receptor M1 (Homo sapiens) (UniProt P11229). Nature of the assay: Cholinergic receptor muscarinic 1 (CHRM1) small molecule antagonists, cell-based qHTS assay (AID 1963588). Also: nearly all actives have a fitted effect of over 40% in size. The method in brief:
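Compounds were tested at 15 concentrations in three independent runs. Dye-loaded CHRM1-CHO cells were exposed 5 min at room temperature before stimulation by acetylcholine added at 50nM. Intracellular calcium was read kinetically on FDSS for 3 min.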

Assay [8] shares this target. Put plainly: Cholinergic receptor muscarinic 1 (CHRM1) small molecule agonists, cell-based qHTS assay (AID 1963589). Also: nearly all actives have a fitted effect of over 35% in size. The method in brief:
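Cells were plated and incubated 18 h at 37 C/5% CO2, loaded with calcium dye for 1 h at 37 C, then treated with compounds in DMSO. Fluorescence was recorded kinetically at 1 sec intervals.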

Assay [9] addresses Beta-2 adrenergic receptor (Homo sapiens) (UniProt P07550). Nature of the assay: Adrenergic beta2 receptor (ADRB2) small molecule antagonists, cell-based qHTS assay (AID 1963592). Also: series mostly up to about 92 µM; nearly all actives have a fitted effect of over 50% in size. An outline of the steps: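 Assay format: CHO-ADRB2 cells, 18-20hr seeding at 37C/5% CO2, then compound plus 1nM isoproterenol agonist mix for 0.5hr RT. Homogeneous time-resolved fluorescence cAMP detection after 1hr, expressed as 665/615 nm ratio.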

The target of assay [10] is D(2) dopamine receptor (Homo sapiens) (UniProt P14416). Put plainly: Dopamine D2 receptor (DRD2) small molecule agonists, cell-based qHTS assay (AID 1963594). Also: nearly all actives have a fitted effect of over 35% in size. An outline of the steps: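 HEK293 cells stably expressing DRD2 were cultured 24 h at 37 C, then given Ro20-1724 (0.1 mM final) and compounds for 10 min at room temperature. NKH477 (200nM) was then added for 30 min. cAMP was read by HTRF.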

The target is the same in assay [11]. Put plainly: Dopamine D2 receptor (DRD2) small molecule antagonists, cell-based qHTS assay (AID 1963595; active = well fitted inhibition curve with a large enough effect in the signal ratio in the repeat runs, with a control signal flat; the % refers to the signal ratio; also: potency is read from the fitted curve at half-maximal effect). The method in brief:
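HTRF cAMP read-out at 665 and 620 nm emission (340 nm excitation). Antagonist mode: compounds were tested against 12 nM quinpirole in DRD2-HEK293 cells, with 200 nM NKH477 raising cAMP and 0.1 mM Ro20-1724 blocking its breakdown.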

Assay [12] is described as follows: G protein-coupled receptor (GPCR) small molecule agonists, calcium flux assay: HEK293 wild type cell line counter screen (AID 1920065). An outline of the steps: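 Seed cells, incubate 18 h (37 C, 5% CO2); add calcium dye, 1 h at 37 C; pin-transfer compounds, ATP control or DMSO; read fluorescence 480/540 nm each second for 3 min.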
Assay [13] can be described thus: p53 small molecule agonists, cell-based qHTS assay with rat liver microsomes (AID 1963578). The method in brief: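 p53RE-bla cells were exposed to compounds together with rat liver microsomes (0.5 mg/mL final) and NADPH (0.5 mg/mL final) for 16 h at 37 C, then read by LiveBLAzer beta-lactamase fluorescence after 2 h at room temperature.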
Assay [14] can be described thus: p53 small molecule agonists, cell-based qHTS assay with human liver microsomes: qHTS cell viability counter screen (AID 1963579). Also: nearly all actives have a fitted effect of over 45% in size. The method in brief: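 p53RE-bla cells (4,000/well) were pre-incubated 5 h at 37 C, then given compounds in DMSO plus human liver microsomes (0.5 mg/mL final) and NADPH (0.5 mg/mL final) for 16 h at 37 C. Viability was read by CellTiter-Glo luminescence.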

A short description of assay [15]: p53 small molecule agonists, cell-based qHTS assay with rat liver microsomes: qHTS cell viability counter screen (AID 1963580). Also: nearly all actives have a fitted effect of over 45% in size. The method in brief: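 Counter screen for cytotoxicity under metabolic activation: rat liver microsomes and NADPH, 0.5 mg/mL final each, added with compounds to p53RE-bla HCT-116 cells; 16 h at 37 C, then ATP luminescence read.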
Assay [16] can be described thus: cAMP Responsive Elements (CRE) small molecule agonists, cell-based qHTS assay (AID 1963590). An outline of the steps: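 Cells carrying a CRE-driven beta-lactamase reporter (HEK 293T) are seeded, incubated overnight (18 h), and treated with test compounds for 3 h at 37 C; reporter activity is then detected with a FRET substrate after 2 h at room temperature.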
Assay [17] is described as follows: cAMP Responsive Elements (CRE) small molecule antagonists, cell-based qHTS assay (AID 1963591; active = well fitted inhibition curve with a large enough effect in the signal ratio in the repeat runs, not every such curve was filed as active; the % refers to the signal ratio; also: potency is read from the fitted curve at half-maximal effect). The method in brief: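 Cells (CRE-bla HEK 293T, DMEM with 10% dialyzed FBS and 25 mM HEPES) are seeded and incubated 18 h. Compounds are added with NKH477 agonist at 0.25 uM final for 3 h, then FRET substrate for 2 h.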
Assay [18] can be described thus: p53 small molecule agonists, cell-based qHTS assay with human liver microsomes (AID 1963577). An outline of the steps: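 p53RE-bla reporter cells were pre-incubated 5 h at 37 C, then treated with compounds plus human liver microsomes (0.5 mg/mL final) and NADPH (0.5 mg/mL final) for 16 h at 37 C. Beta-lactamase activity was read by LiveBLAzer fluorescence after 2 h at room temperature.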

Assay [19] is described as follows: p53 small molecule agonists, cell-based qHTS assay (AID 1963582; active = well fitted activation curve with a large enough effect in the signal ratio in the repeat runs, not every such curve was filed as active; the % refers to the signal ratio; also: potency is read from the fitted curve at half-maximal effect). An outline of the steps:
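Cells carrying a p53-responsive bla reporter are treated with test compounds for 16 h at 37 C; beta-lactamase activity is then detected with LiveBLAzer B/G FRET substrate after 2 h at room temperature.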

Assay [20] concerns the target Beta-2 adrenergic receptor (Homo sapiens) (UniProt P07550). Nature of the assay: Adrenergic beta2 receptor (ADRB2) small molecule agonists, cell-based qHTS assay (AID 1963593).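 Also: CHO cells stably overexpressing human ADRB2.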 The method in brief: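 CHO cells stably over-expressing ADRB2 were plated overnight at 37C, then dosed with compounds plus a stimulation mix containing 100uM IBMX and 25uM Ro-20-1724 for 0.5hr at room temperature. cAMP was measured by HTRF competition, 1hr.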

The structures appear in SMILES notation. “And” between values parts separate entries of the source, which are not always exact repeats. Equal values may be shown once. A number with no mark means an inactive call. Records with an inconclusive call do not appear. The source made the active and inactive calls. Unless noted, calls follow the shape of the full dose curve.
% is scaled to controls: 0 for no effect and ±100 for the full control effect.

5-hydroxytryptamine receptor 2A (Homo sapiens), sequence (P28223 whole entry, looked up): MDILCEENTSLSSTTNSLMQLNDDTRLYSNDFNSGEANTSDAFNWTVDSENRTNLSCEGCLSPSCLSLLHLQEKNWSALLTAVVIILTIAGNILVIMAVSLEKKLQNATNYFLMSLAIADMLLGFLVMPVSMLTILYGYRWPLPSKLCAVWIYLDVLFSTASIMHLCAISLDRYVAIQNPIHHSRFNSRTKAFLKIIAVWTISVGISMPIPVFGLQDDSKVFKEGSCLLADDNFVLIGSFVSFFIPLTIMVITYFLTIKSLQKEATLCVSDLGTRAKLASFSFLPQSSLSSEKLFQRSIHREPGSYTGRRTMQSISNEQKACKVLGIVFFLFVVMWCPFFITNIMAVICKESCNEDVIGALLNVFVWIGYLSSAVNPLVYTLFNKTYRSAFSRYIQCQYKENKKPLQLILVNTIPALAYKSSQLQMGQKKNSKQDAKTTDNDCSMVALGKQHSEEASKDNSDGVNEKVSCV
D(2) dopamine receptor (Homo sapiens), sequence (P14416 whole entry, looked up): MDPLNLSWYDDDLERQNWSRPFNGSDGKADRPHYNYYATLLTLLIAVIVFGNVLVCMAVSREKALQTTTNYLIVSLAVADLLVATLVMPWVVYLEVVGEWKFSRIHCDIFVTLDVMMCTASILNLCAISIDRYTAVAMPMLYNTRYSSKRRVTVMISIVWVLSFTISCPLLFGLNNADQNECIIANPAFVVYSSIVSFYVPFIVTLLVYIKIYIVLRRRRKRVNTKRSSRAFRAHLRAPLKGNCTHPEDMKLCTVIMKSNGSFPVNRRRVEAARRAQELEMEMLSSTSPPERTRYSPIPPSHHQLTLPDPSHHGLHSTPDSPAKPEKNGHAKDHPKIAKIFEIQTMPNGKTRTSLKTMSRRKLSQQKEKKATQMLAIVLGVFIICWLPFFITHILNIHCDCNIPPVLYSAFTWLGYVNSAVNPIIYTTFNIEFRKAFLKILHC
KiSS-1 receptor (Homo sapiens), sequence (Q969F8 whole entry, looked up): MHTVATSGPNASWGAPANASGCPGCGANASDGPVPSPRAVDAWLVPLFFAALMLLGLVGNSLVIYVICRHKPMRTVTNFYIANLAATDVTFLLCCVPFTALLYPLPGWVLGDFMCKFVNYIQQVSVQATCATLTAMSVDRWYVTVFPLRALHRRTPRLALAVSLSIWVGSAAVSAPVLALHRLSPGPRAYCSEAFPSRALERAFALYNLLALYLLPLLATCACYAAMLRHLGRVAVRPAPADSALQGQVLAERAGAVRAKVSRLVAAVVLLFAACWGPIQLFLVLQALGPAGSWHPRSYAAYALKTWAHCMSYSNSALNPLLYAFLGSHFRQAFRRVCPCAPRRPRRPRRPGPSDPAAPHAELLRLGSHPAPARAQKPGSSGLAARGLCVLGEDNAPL
Beta-2 adrenergic receptor (Homo sapiens), sequence (P07550 whole entry, looked up): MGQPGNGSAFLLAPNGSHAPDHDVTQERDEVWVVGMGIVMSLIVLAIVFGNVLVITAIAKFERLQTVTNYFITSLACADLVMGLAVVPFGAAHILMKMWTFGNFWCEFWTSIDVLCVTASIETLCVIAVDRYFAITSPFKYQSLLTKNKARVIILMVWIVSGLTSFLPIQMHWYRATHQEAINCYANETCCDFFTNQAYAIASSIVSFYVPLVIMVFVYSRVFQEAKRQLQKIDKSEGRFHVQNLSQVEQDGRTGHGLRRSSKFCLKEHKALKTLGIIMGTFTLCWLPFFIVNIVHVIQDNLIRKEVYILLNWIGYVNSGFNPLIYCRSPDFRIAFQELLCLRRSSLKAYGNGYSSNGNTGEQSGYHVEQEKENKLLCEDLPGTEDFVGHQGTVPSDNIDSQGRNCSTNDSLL
Muscarinic acetylcholine receptor M1 (Homo sapiens), sequence (P11229 whole entry, looked up): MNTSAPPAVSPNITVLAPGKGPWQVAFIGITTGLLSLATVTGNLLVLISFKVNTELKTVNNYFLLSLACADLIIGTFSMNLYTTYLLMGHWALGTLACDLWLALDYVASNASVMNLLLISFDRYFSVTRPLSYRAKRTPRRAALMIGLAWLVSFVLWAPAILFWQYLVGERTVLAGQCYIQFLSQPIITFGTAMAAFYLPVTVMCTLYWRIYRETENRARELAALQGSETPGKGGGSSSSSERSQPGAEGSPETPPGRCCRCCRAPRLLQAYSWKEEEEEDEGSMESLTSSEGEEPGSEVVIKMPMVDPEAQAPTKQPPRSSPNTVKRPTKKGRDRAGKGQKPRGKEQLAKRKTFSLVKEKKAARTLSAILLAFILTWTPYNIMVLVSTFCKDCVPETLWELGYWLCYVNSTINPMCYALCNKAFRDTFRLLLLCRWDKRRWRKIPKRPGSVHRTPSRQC

Regarding `C=CC(=O)OCC(CO)(COC(=O)C=C)COC(=O)C=C`, the Potency in [1] was 4.87 µM (active) and 12.2 µM (active); in assay [2], 4.87 µM (active) and 6.11 µM (active); in assay [4], 16.3 µM (active) and 10.2 µM (active); in [11], 54.6 µM (active) and 21.7 µM (active). In addition, the Potency result in assay [3], in assay [5], in [6], in [7], in assay [8] and in [9] was “inactive” each time. The Potency result in [10] is “inactive”.
Take `CCCCNc1ccccc1`: the Potency entry in assay [1], in [2], in assay [3], in [12], in assay [13] and in assay [14] was “inactive” throughout. Also, the Potency entry in [15], in [4], in assay [5], in assay [6], in assay [7] and in assay [8] was “inactive” each time. The Potency entry in [16], in [17], in [9] and in assay [11] was “inactive” throughout.
For `CCC(C)S` (stereo unspecified), the activity change, negative = cytotoxicity in [1] is -0.322% [at 3.27 µM]; in assay [15] it was 2.16% [at 2.33 µM]; in assay [4], 10.6% [at 2.33 µM]. For the same molecule, the activity, positive = activation in [2] is -3.8% [at 3.27 µM]. Further, the activation in [3] is 1.34% [at 2.72 µM]; in assay [12] it was 0.0986% [at 2.04 µM]; in assay [18], 0.369% [at 2.33 µM]; in assay [13], 1.35% [at 2.33 µM]; in [19], -0.925% [at 2.33 µM]; in [6], 0.646% [at 2.65 µM]. For the same molecule, the activation in assay [8] was 0.317% [at 2.72 µM]; in assay [16] it was -0.121% [at 3.27 µM]; in assay [20], 11% [at 3.27 µM]; in assay [10], 5.57% [at 3.27 µM]. The activity, negative = inhibition in assay [5] was 36.9% [at 2.12 µM]. In addition, the results for the activity change, negative = inhibition in assay [9] and in assay [11] were -1.77% [at 3.27 µM] and 2.46% [at 3.28 µM], respectively.
Regarding `CCOc1c(N2CCOCC2)cnn(C)c1=O`, the Potency entry in assay [1], in [2], in assay [3], in assay [12], in [13] and in assay [14] was “inactive” throughout. The Potency result in assay [15], in assay [4], in [19], in [5], in assay [6] and in [7] was “inactive” each time. Also, the Potency entry in assay [8], in [16], in [17], in [9], in assay [20] and in assay [10] was “inactive” throughout. The Potency result in [11] is “inactive”.
On to `CCCOC(=O)C(C)O` (stereo unspecified), for which the Potency result in [1], in assay [2], in assay [12], in [18], in assay [13] and in assay [14] was “inactive” each time. In addition, the Potency entry in [15], in assay [4], in assay [19], in assay [5], in assay [6] and in [8] was “inactive” in each case. The Potency entry in assay [17], in [9], in assay [20], in assay [10] and in assay [11] was “inactive” throughout.
With `O=C(O)[C@@H]1[C@H]2C[C@H]3c4[nH]c5ccccc5c4CCN3C[C@@H]2CC[C@@H]1O`, the Potency result in [1], in [2], in assay [3], in assay [18], in assay [13] and in assay [14] was “inactive” in each case. The Potency entry in assay [15], in assay [4], in [19], in assay [5], in [6] and in assay [7] was “inactive” each time. In addition, the Potency entry in assay [8], in assay [16], in assay [17], in assay [9], in assay [20] and in assay [10] was “inactive” each time.
`COc1cccc2c1C(=O)c1c(O)c3c(c(O)c1C2=O)C[C@@](O)(C(=O)CO)C[C@@H]3O[C@H]1C[C@H](N)[C@H](O)[C@H](C)O1`: the Potency is 7.5 µM (active) in assay [1]; 2.73 µM (active) and 6.68 µM (active) in assay [2]; 457 nM (active) in assay [19]; 26.6 µM (active) in assay [17]. In addition, the Potency result in assay [3], in assay [12], in [18], in [14], in assay [4] and in assay [16] was “inactive” each time.
In the case of `Oc1ccc(C(c2ccc(O)cc2)C(Cl)(Cl)Cl)cc1`, the Potency in [1] is 60.9 µM (active) and 54.5 µM (active); in [2], 27.3 µM (active). In addition, the Potency entry in [3], in [18], in [13], in [14], in assay [15] and in assay [4] was “inactive” throughout. For the same molecule, the Potency result in [5], in [8], in assay [17], in assay [10] and in assay [11] was “inactive” in each case.

(Values after PubChem BioAssay (Tox21).)
